# Measured values taken from paper PMC4336329 (PLoS ONE, 2015).
# The whole screen tested about 310,000 compounds, of which about 14,000 (4.5%) showed an effect of 50% or more. Effects have a minus sign here. The sample as a whole holds a higher share of strong results than the screen did.
# Biological target: human ether-à-go-go-related gene (hERG) potassium channel (human, UniProt Q12809)
# Test: primary screen, population patch clamp on CHO cells stably expressing hERG; higher = less effect of the substance
# 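Note: peak tail current of the secondary pulse compared with the same well before compound.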
# Sequence of human ether-à-go-go-related gene (hERG) potassium channel (Q12809 whole entry, looked up): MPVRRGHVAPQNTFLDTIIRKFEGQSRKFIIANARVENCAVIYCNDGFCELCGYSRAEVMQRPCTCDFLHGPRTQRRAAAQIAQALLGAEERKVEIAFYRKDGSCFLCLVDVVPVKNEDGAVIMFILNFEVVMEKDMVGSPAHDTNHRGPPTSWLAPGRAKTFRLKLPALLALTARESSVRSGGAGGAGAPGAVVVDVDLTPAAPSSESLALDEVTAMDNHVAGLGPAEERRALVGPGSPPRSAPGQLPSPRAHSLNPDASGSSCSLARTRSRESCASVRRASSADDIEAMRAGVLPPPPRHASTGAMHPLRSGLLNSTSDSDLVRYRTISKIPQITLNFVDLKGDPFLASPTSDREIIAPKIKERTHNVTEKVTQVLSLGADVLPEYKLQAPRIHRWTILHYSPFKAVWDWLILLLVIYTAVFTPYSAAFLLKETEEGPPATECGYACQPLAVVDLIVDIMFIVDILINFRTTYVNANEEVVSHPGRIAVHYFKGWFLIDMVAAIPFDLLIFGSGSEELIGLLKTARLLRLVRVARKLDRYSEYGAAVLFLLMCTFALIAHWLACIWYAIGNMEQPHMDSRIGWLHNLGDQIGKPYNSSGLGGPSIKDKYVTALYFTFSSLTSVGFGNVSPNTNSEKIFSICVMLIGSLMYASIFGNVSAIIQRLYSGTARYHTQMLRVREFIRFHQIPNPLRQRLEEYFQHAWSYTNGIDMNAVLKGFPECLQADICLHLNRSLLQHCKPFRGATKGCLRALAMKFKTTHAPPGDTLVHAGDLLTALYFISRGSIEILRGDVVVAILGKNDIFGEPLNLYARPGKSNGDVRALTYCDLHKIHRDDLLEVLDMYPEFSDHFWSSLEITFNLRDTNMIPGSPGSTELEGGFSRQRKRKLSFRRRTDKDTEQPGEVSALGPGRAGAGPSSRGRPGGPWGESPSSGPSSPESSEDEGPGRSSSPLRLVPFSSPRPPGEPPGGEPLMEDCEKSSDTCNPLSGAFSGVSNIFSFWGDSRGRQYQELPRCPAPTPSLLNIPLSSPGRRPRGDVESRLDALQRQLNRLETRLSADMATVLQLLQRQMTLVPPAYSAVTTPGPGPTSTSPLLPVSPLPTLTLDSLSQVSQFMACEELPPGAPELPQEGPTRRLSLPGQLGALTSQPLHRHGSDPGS
row,SMILES,"hERG current change (%, negative = inhibition) at 10uM [%]"
1,Cc1ncoc1C(=O)N1CCc2c([nH]c3ccccc23)C1C(C)(C)C (stereo not drawn),-65.3
2,CC(C)n1c(=NC(=O)c2ccco2)c(C#N)cc2c(=O)n3ccccc3cc21,-52.2
3,CCN1CCN(C(=O)c2ccc(COc3cccc(Cl)c3)o2)CC1,-23.7
4,CCOc1cccc(CN2CCC(N3CCC(C(=O)NCC4CCCO4)CC3)CC2)c1 (stereo not drawn),-10.5
5,Cc1cc(C)c2nc(-n3nc(C)cc3N)cc(C)c2c1,20
6,COC(=O)c1ccc(NC(=S)Nc2cccc(C)n2)cc1,-0.48
7,CCC(=O)Nc1cccc(NC(=S)NC(=O)c2cccs2)c1,3.59
8,CCS(=O)(=O)NCc1csc(-c2ccccc2)n1,18
9,Cc1ccc(-c2csc(NC(=O)c3ccccc3Cl)c2C(=O)O)cc1,20.8
10,Fc1ccc2nc(C3CCN(Cc4nc(CC5CC5)no4)CC3)[nH]c2c1,-51.9
11,O=C(NCc1ccccc1)C1CCCN(S(=O)(=O)c2cccc3nonc23)C1 (stereo not drawn),9.65
12,OC1CCCN(Cc2nc(Cc3ccccc3Cl)no2)C1 (stereo not drawn),9.94
13,CC(=O)[O-].[K+].c1ccc2c(c1)OCCOCCOc1ccccc1OCCOCCO2,-74.7
14,CC(C)OP(=O)(OC(C)C)C(NC(=O)c1ccccc1Br)C(N)=O (stereo not drawn),3.63
15,COc1ccc(CN2CCN(C(=O)c3cccc(OC)c3OC)CC2)cc1OC.O=C(O)C(=O)O,5.63
16,CCCOc1ccc(C2(C(=O)O)CCCC2)cc1,6.16
17,COc1ccccc1CCNC(C)CCc1ccc(O)cc1 (stereo not drawn),-52.5
18,CCC(=O)c1ccc(N2CCN(C(=O)c3ccccc3)CC2)c(F)c1,-70.1
19,COc1ccc(/C=N/n2cncn2)cc1Cn1nc(C)c([N+](=O)[O-])c1C,-53.6
20,Cc1ccc(-c2nnc(N3CCCCC3)c3ccccc23)cc1S(=O)(=O)N(C)C,-27
21,Brc1ccccc1OCCN1CCCC1,-1.74

row,SMILES,"hERG current change (%, negative = inhibition) at 10uM [%]"
1,COc1ccc(N(CC(=O)NCc2cccs2)S(=O)(=O)c2ccc(F)cc2)cc1,-0.742
2,CCc1ccccc1NC(=O)CN1CCN(C(=O)CN2C(=O)NC3(CCCC3)C2=O)CC1,7.54
3,Cc1cc(/C=C(/C#N)C(=O)Nc2ccccc2)c(C)n1-c1cccnc1,-28.5
4,CN1CCN(c2ccc(NC(=O)c3ccc4c(c3)OCCO4)cc2Cl)CC1,-81.2
5,O=C(Nc1ccccc1)N1C2CCC1CC(O)(c1cccnc1)C2 (stereo not drawn),8.01
6,COc1ccc(OC)c(NC(=O)[C@@H]2CCCN2C(=O)c2cccs2)c1,-2.19
7,COc1ccc(CNC(=O)C2(CC3CC(c4ccccc4)=NO3)CCN(C(=O)C3CCCC3)CC2)cc1 (stereo not drawn),-71.6
8,O=C(CN1CCN(C(=O)c2c(F)cccc2F)CC1)Nc1ccccc1F,-11.3
9,O=C(CSCc1ccc(Br)cc1)N1CCOCC1,3.5
10,CN(C)C=O.CNC(=O)CSc1nc2nc(C)cc(C)n2n1,0.176
11,CC(=O)N1CCN(C(=O)COc2ccc3oc4c(c3c2)CCCC4)CC1,-25.4
12,FC(F)(F)c1cc(N2CCN(Cc3ccccc3)CC2)c2ccccc2n1,10.9
13,Cc1cc(C)nc(/N=C(\N)Nc2ccc(C)c([N+](=O)[O-])c2)n1,-5.32
14,CS(=O)(=O)c1nc(S(=O)(=O)c2ccc(Cl)cc2)c(N2CCC(C(N)=O)CC2)s1,-61.8
15,CC(=O)NCCNC(=O)c1cccc(NS(=O)(=O)c2ccc3c(c2)OCCO3)c1,-2.65
16,CCN(Cc1nc2cc(Cl)ccc2c(=O)[nH]1)C(=O)c1cccc(OCc2c(C)noc2C)c1,-57.4
17,O=c1[nH]nnc2c1sc1nc(N3CCOCC3)c3c(c12)CCCC3,-12.4
18,COc1ccc(C(=O)C2CCCN(Cc3ccc(C#CCCO)cc3)C2)cc1F (stereo not drawn),-45.3
19,O=C(c1ccccc1F)N(Cc1cccs1)C1CCS(=O)(=O)C1 (stereo not drawn),21.9
20,CCCCCN(C(=O)CCC(=O)OCC(=O)c1ccc(CCC)cc1)c1c(N)n(CCCC)c(=O)[nH]c1=O,-61.5
21,Cc1ccc(NC2=NCC(=O)N2Cc2ccc3c(c2)OCO3)c(C)c1,-1.91

row,SMILES,"hERG current change (%, negative = inhibition) at 10uM [%]"
1,CCN1CCN(CC(=O)Nc2sc3c(c2C#N)CCC3)CC1,-18.1
2,O=C(O)c1ccc(NC(=O)C2CCCCC2)cc1,-7.8
3,CCOC(=O)c1sc2ncn(C(CC)C(=O)OCC)c(=O)c2c1C (stereo not drawn),1.12
4,CCc1cc(OCCCCNCc2ccccc2)ccc1Cl.O=C(O)C(=O)O,-25.6
5,CC(CNC(=O)c1ccc(N)cc1)NC(=O)c1ccc(N)cc1 (stereo not drawn),9.03
6,CSc1cccc(NC(=S)N2CCC(N(C)C3CCCCC3)CC2)c1,-64.4
7,OCCCCO,13.7
8,CCOC(=O)N1CCC(NC(=O)c2cc(C(=O)Nc3ccc(S(=O)(=O)N4CCCCC4)cc3)ccc2CO)CC1,34.2
9,CCc1ccc(CNC(=O)C2CCN(c3nnc(C)c4c(C)n(-c5ccc(C)cc5)nc34)CC2)cc1,-1.17
10,O=C(NCCS(=O)(=O)N1CCN(c2ccccc2)CC1)c1ccccc1F,6.68
11,CCN(CC)CCNC(=O)c1cn(CC)c2ccc(S(=O)(=O)N3CCc4ccccc4C3)cc2c1=O,-59.4
12,O=C(NC(Cc1c[nH]c2ccccc12)C(=O)N/N=C/c1ccc(Br)cc1)c1cccs1 (stereo not drawn),8.02
13,CCc1ccc(NC(=O)CSc2ccc(-c3ccco3)nn2)cc1,-16.6
14,CCN1CCN(C(=S)Nc2cc(C(=O)OC)ccc2C(=O)OC)CC1,16.9
15,Cl.Oc1ccc(C2=CCNCC2)cc1O,10.1
16,COC(=O)c1cc(NC(=O)CN(c2ccccc2OC)S(=O)(=O)c2ccccc2)ccc1Cl,1.44
17,Cc1cc(C)n2nc(C(=O)Nc3ccc4c(c3)OCO4)nc2n1,-1.25
18,CC(C)[C@H](NC(=O)C1CC(=O)N(c2ccc(F)cc2)C1)C(=O)N1CCCCC1 (stereo partly drawn),7.29
19,Cc1cccc(OCCNc2ccc([N+](=O)[O-])cn2)c1,-21.3
20,COc1ccc(-n2cc(CNC3CCOCC3)c(-c3cccc(F)c3)n2)cc1,-48.2
21,O=c1[nH]n2c(=O)c3c([nH]c2c1N=Nc1cccc(Cl)c1)CCCC3,3.75

row,SMILES,"hERG current change (%, negative = inhibition) at 10uM [%]"
1,COc1ccccc1N1CCN(C(CNS(=O)(=O)c2ccccc2)c2cccnc2)CC1 (stereo not drawn),-7.98
2,CC1Sc2ccc(S(=O)(=O)N3CCC(C(=O)NCc4ccc(Cl)cc4)CC3)cc2NC1=O (stereo not drawn),-5.58
3,Cc1[nH]c2ccccc2c1C(=O)C(C)OC(=O)c1ccccc1NCCO (stereo not drawn),15
4,CCOC(=O)CC1C(=O)NCCN1C(=O)c1ccc(C)cc1 (stereo not drawn),14.9
5,CC(C)NC(=O)COC(=O)c1ccc(Cl)c(S(N)(=O)=O)c1,18.6
6,OC(CN1CCOCC1)Cn1c2ccccc2c2ccccc21 (stereo not drawn),2.42
7,CC1CCN(CCc2nc3cc(NC(=O)COc4ccc(Cl)cc4)ccc3n2C)CC1,-74.7
8,O=C(CN1CCN(C/C=C/c2ccccc2)CC1)NC(=O)NC1CCCCC1,-74.8
9,Cc1ccc(NC(=O)C2CCCN(S(=O)(=O)c3c(C)noc3/C=C/N(C)C)C2)cc1F (stereo not drawn),-1.44
10,CCOc1ccc(C(=O)NCC(=O)OCc2c(C)noc2C)cc1OCC,23.2
11,CN(C)/C=C/C(=O)c1ccn(S(=O)(=O)c2ccccc2)c1,23.6
12,COc1ccc(CNC(=O)C2(CC3CC(c4ccccc4)=NO3)CCN(C(=O)C3(C)CC3)CC2)cc1 (stereo not drawn),-67
13,CCCCCCn1nc(C(=O)N(CCOC)c2c(N)n(CCCC)c(=O)[nH]c2=O)c2ccccc2c1=O,-1.87
14,COc1cnc(SC)nc1Nc1ccc(C#N)cc1,-66.8
15,Cc1cc(=O)oc2cc(NC(=O)c3ccccc3C(=O)O)ccc12,15.7
16,O=C(O)/C=C/C(=O)Nc1cccc(C(F)(F)F)c1,7.79
17,CCOc1ccc(NC(=O)C(C)Oc2ccc(C#N)cc2)cc1S(=O)(=O)N1CCCC1 (stereo not drawn),-62.1
18,CC(=O)Nc1ccc(S(=O)(=O)Nc2ccc3c(c2)OCO3)cc1,17.2
